This is an account of results in PubChem BioAssay AID624325 (Sanford-Burnham Center for Chemical Genomics, 2012).

The whole screen tested about 2,300 compounds, of which about 1,000 (43%) were called active. So high a share suggests a set chosen from earlier hits. A selection follows. Values without a mark were called inactive.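 How the source made its calls: active means compounds inhibiting the enzyme by at least 50% at 15 µM in any one of the replicates; inactive means the rest.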

For this experiment, the target named is Fatty acid synthase (Homo sapiens) (UniProt P49327). Put plainly: inhibition of human FAS-TE enzyme activity – biochemical, fluorescence intensity, single concentration, confirmation (AID 624325).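 Further: 0% = enzyme with DMSO only and 100% = wells lacking enzyme.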 Conditions: recombinant FAS-TE, OMFH fluorogenic substrate, at 15 µM, stronger effect = higher value.
Chain of Fatty acid synthase (Homo sapiens) (P49327 whole entry, looked up): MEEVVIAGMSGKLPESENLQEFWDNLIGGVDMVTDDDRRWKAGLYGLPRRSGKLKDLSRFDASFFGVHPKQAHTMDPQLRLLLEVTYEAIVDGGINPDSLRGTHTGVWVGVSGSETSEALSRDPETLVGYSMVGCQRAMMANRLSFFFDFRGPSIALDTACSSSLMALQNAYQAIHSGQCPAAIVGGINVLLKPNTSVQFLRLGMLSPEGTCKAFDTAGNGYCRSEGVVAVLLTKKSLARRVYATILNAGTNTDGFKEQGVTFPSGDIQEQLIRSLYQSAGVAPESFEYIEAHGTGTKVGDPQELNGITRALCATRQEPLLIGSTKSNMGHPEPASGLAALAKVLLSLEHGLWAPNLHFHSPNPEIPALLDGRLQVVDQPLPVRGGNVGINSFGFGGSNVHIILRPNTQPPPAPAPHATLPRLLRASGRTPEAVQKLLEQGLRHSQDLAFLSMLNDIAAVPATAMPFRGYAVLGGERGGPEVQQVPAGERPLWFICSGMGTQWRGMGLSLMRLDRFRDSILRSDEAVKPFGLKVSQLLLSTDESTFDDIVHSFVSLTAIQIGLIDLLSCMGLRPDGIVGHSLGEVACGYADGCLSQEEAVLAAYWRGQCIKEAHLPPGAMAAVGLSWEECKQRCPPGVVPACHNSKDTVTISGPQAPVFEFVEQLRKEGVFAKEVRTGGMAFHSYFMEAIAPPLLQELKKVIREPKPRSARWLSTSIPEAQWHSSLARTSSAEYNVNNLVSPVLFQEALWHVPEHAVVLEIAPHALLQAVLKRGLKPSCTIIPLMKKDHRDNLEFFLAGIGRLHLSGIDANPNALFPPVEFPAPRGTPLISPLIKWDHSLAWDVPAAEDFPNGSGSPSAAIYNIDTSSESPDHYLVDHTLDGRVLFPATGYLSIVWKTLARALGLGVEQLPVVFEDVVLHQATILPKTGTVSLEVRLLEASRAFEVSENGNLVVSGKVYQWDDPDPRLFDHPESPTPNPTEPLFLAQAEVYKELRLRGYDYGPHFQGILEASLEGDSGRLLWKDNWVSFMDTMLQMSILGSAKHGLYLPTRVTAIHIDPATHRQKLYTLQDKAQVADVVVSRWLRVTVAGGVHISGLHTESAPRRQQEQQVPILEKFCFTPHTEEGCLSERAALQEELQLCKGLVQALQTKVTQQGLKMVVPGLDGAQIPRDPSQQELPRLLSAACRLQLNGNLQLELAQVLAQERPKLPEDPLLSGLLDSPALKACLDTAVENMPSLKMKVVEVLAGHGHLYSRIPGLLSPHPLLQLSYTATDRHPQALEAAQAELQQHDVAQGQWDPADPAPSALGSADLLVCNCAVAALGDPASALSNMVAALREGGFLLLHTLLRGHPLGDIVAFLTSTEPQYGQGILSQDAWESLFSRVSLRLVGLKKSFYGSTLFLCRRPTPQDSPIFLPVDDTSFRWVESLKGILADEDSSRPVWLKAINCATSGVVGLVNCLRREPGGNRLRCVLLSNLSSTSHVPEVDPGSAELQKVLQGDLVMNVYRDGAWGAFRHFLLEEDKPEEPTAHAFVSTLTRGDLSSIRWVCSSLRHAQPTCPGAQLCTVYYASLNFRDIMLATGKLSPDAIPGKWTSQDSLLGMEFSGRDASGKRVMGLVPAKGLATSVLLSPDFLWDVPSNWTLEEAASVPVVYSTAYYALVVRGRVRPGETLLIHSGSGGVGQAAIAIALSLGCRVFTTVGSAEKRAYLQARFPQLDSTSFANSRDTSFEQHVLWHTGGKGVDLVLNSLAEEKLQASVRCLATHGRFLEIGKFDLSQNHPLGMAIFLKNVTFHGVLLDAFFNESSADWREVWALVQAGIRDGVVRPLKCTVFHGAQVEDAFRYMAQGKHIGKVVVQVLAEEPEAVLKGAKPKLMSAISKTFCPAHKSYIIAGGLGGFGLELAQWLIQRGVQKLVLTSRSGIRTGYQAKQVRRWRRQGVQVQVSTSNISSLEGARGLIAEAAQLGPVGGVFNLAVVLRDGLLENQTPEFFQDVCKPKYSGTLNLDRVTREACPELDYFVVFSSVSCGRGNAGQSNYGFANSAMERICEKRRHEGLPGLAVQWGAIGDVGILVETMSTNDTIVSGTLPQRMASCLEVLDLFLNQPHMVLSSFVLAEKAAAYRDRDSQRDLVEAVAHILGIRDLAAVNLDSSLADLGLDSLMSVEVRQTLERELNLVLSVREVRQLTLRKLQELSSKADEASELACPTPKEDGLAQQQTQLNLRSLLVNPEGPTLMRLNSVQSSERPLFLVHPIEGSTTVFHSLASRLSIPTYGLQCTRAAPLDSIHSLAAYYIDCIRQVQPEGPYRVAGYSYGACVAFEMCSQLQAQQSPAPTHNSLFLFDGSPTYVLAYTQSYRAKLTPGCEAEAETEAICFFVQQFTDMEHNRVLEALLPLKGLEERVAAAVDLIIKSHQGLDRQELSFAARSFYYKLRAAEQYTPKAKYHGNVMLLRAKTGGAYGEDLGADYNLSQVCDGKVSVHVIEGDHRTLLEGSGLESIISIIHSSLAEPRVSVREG
In the case of `COCCNC(=O)CCCn1c(=O)c2ccccc2n(Cc2cccc([N+](=O)[O-])c2)c1=O`, the inhibition was 37.5% (active).
For `O=S(=O)(Nc1cccc(-n2cnnn2)c1)c1cnc(Cl)c(Cl)c1` the value was 68% (active); for `C#CCN(C[C@H]1[C@H](OC(=O)NC2CCCC2)[C@H](OC(=O)NC2CCCC2)C[C@H]2C(=O)N(c3ccccc3)C(=O)[C@@H]12)S(=O)(=O)c1ccc(C)cc1`, 48.3% (active).
The result for `COc1ccc(NS(=O)(=O)c2cc(NC(=O)/C=C/c3cc(OC)c(OC)c(OC)c3)ccc2N2CCCCC2)cc1` reads 19.7%.
The result for `CCC(CC)COC(=O)C1=C(C)NC(=O)NC1c1ccc([N+](=O)[O-])cc1` (centres undefined) reads 78.8% (active); that for `CCN(C(=O)CSc1ncnc2c1cnn2-c1ccccc1)C1CCS(=O)(=O)C1` (centres undefined), 69.8% (active); that for `CCCc1cc(-c2nc(-c3ccc(C)cc3)cs2)ccn1`, 46.9%.
For the compound `Cc1cc(C(=O)N/N=C/c2cc([N+](=O)[O-])cc(C)c2O)n[nH]1`, the inhibition was 72.6% (active).
The result for `CC(NC(=O)Nc1cccc([N+](=O)[O-])c1)c1ccc2c(c1)OCO2` (centres undefined) reads 84.4% (active).
Turning to `C[C@@]12C(=O)N(c3cccc(Br)c3)C(=O)N1[C@H](c1ccc(Cl)cc1)[C@@H]1C(=O)N(C3CCCCC3)C(=O)[C@@H]12`, the inhibition is 54% (active).
For `CCOc1ccc(Br)cc1S(=O)(=O)Nc1ccc(C(=O)OC(C)C(=O)N(C)c2ccccc2)cc1` (centres undefined) the value was 14.2%; for `Nc1c(-c2cccc(Cl)c2)cnn1-c1cccc([N+](=O)[O-])c1`, 48.9% (active).
Turning to `CN(C)c1ccc(/C=C/C(=O)c2ccc(C(C)(C)C)cc2)cc1[N+](=O)[O-]`, the inhibition is 33%.
For `CC1=CC(=C(C#N)c2nc3ccccc3s2)C=C(C)N1c1ccc(F)cc1F` the value was -32.7%; for `COc1ccc(C2=NN(C(=O)CSc3nc(=O)n4ccc(C)cc4n3)C(c3ccc(C)cc3)C2)cc1` (centres undefined), 46% (active).
The result for `O=C1[C@H]2[C@@H](c3ccc(F)cc3)N3C(=O)N(c4ccc(C(F)(F)F)cc4)C(=O)[C@@]3(Cc3ccccc3)[C@H]2C(=O)N1C1CCCCC1` reads 17.3%; that for `O=C(Nc1ccc(C(F)(F)F)cc1)c1cccc(-n2cnnn2)c1`, 65.5% (active).
For `Cc1ccc(S(=O)(=O)N2CC[C@H]3[C@@H](C2)C(=O)C[C@@H](c2ccccc2)N3S(=O)(=O)c2ccc(C)cc2)cc1` the value was 13.8%.
For the compound `COc1ccc([N+](=O)[O-])cc1NC(=O)COC(=O)/C=C/c1ccco1`, the inhibition was 70.8% (active).
For `Cc1cccc(N=C2NC(=O)/C(=C/c3cn(C)c4ccccc34)S2)c1` the value was -6.27%; for `O=c1ccc2c(-c3ccccc3S(=O)(=O)O)c3ccc(O)c(O)c3oc-2c1O`, 56.1% (active).
The result for `O=C(C[C@H]1C[C@H](C(=O)N2CCOCC2)[C@@]2(CCC3CCCC3)c3[nH]c4ccc(Cl)cc4c3CCN2C1=O)NCc1ccco1` reads 27.4%.
As to `COc1ccc2c(c1)[C@H]1[C@H](CO2)[C@H](c2ccccc2)[C@]2(C)C(=O)Nc3cc(F)c(F)cc3C(=O)N12`, the inhibition is 34%.
On to `O=C(Nc1nnc(SCc2ccccc2Cl)s1)c1cccc([N+](=O)[O-])c1`, for which the inhibition is 51.7% (active).
On to `O=C(NCc1ccco1)/C(=C\c1cccc([N+](=O)[O-])c1)NC(=O)c1ccco1`, for which the inhibition was 71.9% (active).
For the compound `O=C(Cc1ccc(Cl)c(Cl)c1)Nc1ccc(SC(F)F)cc1`, the inhibition was 37.6%.
The result for `CC1(C(=O)NS(=O)(=O)c2ccc(C#N)cc2)CCN1C(=O)c1ccc(C2CCCCC2)cc1` (centres undefined) reads 71.8% (active); that for `COc1ccc(S(=O)(=O)N2CCCCC2)cc1NC(=O)c1cc([N+](=O)[O-])ccc1N1CCOCC1`, 25.8%; that for `O=C(NCCCCc1ccccc1)C1CC(c2ccc([N+](=O)[O-])cc2)=NO1` (centres undefined), 59.7% (active).
For `CC(C)(C)NC(=O)NC(=O)COC(=O)Cc1ccc(Cl)cc1Cl` the value was 68.1% (active).
For `Cc1nc2c(OCc3ccc(Cl)cc3Cl)cccn2c1N(C)CC1CC1` the value was 50% (active); for `O=C(Nc1ccc(N2C(=O)c3cccc4cccc(c34)C2=O)cc1)c1ccc(N2CCCCC2)c([N+](=O)[O-])c1`, 10.5%; for `CCOC(=O)c1ccc(NC(=O)c2nc[nH]c2C(=O)N[C@@H](CCCCNC(=O)OC(C)(C)C)C(=O)OC(C)(C)C)cc1`, 57.3% (active).
As for `COC(=O)c1cc(C(=O)NC(C)C2CC3CCC2C3)cc([N+](=O)[O-])c1` (centres undefined), the inhibition is 59.5% (active).
The result for `COc1ccc(-c2csc3nc(-c4ccccc4F)oc(=O)c23)cc1OC` reads 57.9% (active).
The result for `O=C(c1ccc2c(c1)N(Cc1ccc(F)cc1)C(=O)c1ccccc1S2(=O)=O)N1CCN(c2ccccn2)CC1` reads 21.2%.
In the case of `CCOC(=O)N1CCN(Cc2nc3ccc([N+](=O)[O-])cc3c(=O)n2-c2cccc(OC)c2)CC1`, the inhibition is 76.1% (active).
For `CCCCOC(=O)CNc1nnc(SCC(=O)OCC)[nH]c1=O` the value was 51% (active); for `Fc1ccc(-n2c(Cc3ccccc3)nnc2SCc2nc(-c3ccc(Cl)cc3)no2)cc1`, 51.8% (active); for `CCN1C(=O)[C@H]2[C@@H](c3ccc(-c4ccc(F)cc4)cc3)N[C@@](Cc3ccccc3)(C(=O)OC)[C@H]2C1=O`, 43.4%.
For `O=C(CC(c1ccccc1)c1ccccc1)NCC(O)c1ccc([N+](=O)[O-])cc1` (centres undefined) the value was 55.1% (active).
For `O=C(Oc1cccc(N2C(=O)C3C4c5ccccc5C(c5ccccc54)C3C2=O)c1)c1ccco1` (centres undefined) the value was 36.3% (active); for `CNC(=O)/C(=C\C=C\c1ccccc1)NC(=O)c1ccc([N+](=O)[O-])cc1`, 91.7% (active).
For `O=C(Nc1cccc(S(=O)(=O)Nc2ccc(Cl)cc2)c1)c1ccc2c(c1)OCCO2`, the inhibition is 37.6%.
For `O=C(Nc1ccc(C2CC2(Cl)Cl)cc1)c1cccc([N+](=O)[O-])c1` (centres undefined) the value was 19.8%; for `COc1ccc([C@@H]2[C@@H]3C(=O)N(C(C)(C)C)C(=O)[C@@H]3[C@]3(Cc4ccccc4)C(=O)N(c4cccc(Br)c4)C(=O)N23)cc1`, 46.4% (active); for `COc1cc(S(=O)(=O)N2CCOCC2)ccc1NC(=O)COc1ccc(N(C)S(=O)(=O)c2ccc(C)cc2)cc1`, 7.91%.
Consider `CCOC1=C2CN(S(=O)(=O)c3ccc(C)cc3)[C@H](c3cccs3)C[C@H]2[C@H]2C(=O)N(c3ccccc3)C(=O)[C@H]2C1`, for which the inhibition is 33%.
The result for `O=C1NC(Cc2ccccc2)c2nc3ccc(Br)cc3c(=O)n2-c2cc3ccccc3cc21` (centres undefined) reads 30.7%.
For `COc1ccc2nc(Nc3nc4cc5c(cc4s3)OCCO5)sc2c1` the value was 17.9%.
The result for `CCCCCOC(=O)c1ccc(N2C(=O)C3C4C=CC(C4)C3C2=O)cc1` (centres undefined) reads 51.4% (active).
Regarding `CC(C)Oc1ccc(Cc2n[nH]c(=S)n2Cc2ccccc2)cc1Cl`, the inhibition was 39.1% (active).
For `Cc1ccc(N2C(=O)C3C(c4ccccc4)(C2=O)C3(c2ccccc2)c2ccccc2)cc1` (centres undefined) the value was 4.09%.
The result for `O=C(N/N=C/c1cc([N+](=O)[O-])ccc1O)/C(=C\c1cccs1)NC(=O)c1ccccc1` reads 42.4% (active); that for `O=[N+]([O-])c1ccc(CN2CC(N3CCC(c4ccccc4)CC3)CS2(=O)=O)cc1` (centres undefined), 22.4%.
For `O=C(NCCC1=CCCCC1)c1ccc(Cl)c([N+](=O)[O-])c1` the value was 61.2% (active); for `Cc1nn(CCOc2ccc(Br)cc2)c(C)c1[N+](=O)[O-]`, 36.2% (active); for `COc1ccc(NS(=O)(=O)c2cc(NC(=O)c3ccc(S(=O)(=O)N(C)C)cc3)ccc2N2CCOCC2)cc1`, 9.83%.
`O=C(Nc1ccccc1)c1nnsc1S(=O)(=O)c1ccc(Cl)cc1`: the inhibition was 72.3% (active).
For `CCOC1=C2[C@H]([C@H]3C(=O)N(c4ccccc4)C(=O)[C@H]3C1)[C@@H](c1ccccc1)N(S(=O)(=O)c1ccc(C)cc1)[C@H]2c1ccccc1`, the inhibition was 32.3%.
For `O=C(NCc1ccc2c(c1)OCO2)c1cc([N+](=O)[O-])ccc1N1CCOCC1` the value was 54% (active).
For the compound `O=C(Nc1cccc(Cl)c1)c1cc([N+](=O)[O-])ccc1N1CCN(CCO)CC1`, the inhibition is 66.5% (active).
The result for `Cc1cc(C(=O)COc2ccccc2[N+](=O)[O-])c(C)n1-c1cccc(S(=O)(=O)N2CCOCC2)c1` reads 21.2%; that for `CCOc1ccc(Nc2nc(Cl)nc(N3CCN(c4ccc(OC)cc4)CC3)n2)cc1`, 12.5%; that for `O=C(Nc1ccc2ccccc2c1)/C(=C/c1cccc(Br)c1)NC(=O)c1ccco1`, 27.6%.
`O=[N+]([O-])c1cc(Br)c(O)c(/C=N/Nc2nc3ccccc3s2)c1`: the inhibition is 16.1%.
The result for `COc1ccc([N+](=O)[O-])cc1NC(=O)c1ccc(N(Cc2ccccc2C)S(C)(=O)=O)cc1` reads 39.2% (active); that for `Cc1ccc(N2C(=O)C3N=NN(CC(=O)N4N=C(c5cccc6ccccc56)CC4c4ccccc4)C3C2=O)cc1` (centres undefined), 10.8%.
For `Cc1ccc(S(=O)(=O)c2nnn3c2nc(N2CCN(c4ccccn4)CC2)c2ccccc23)cc1` the value was 25.4%.
Take `CC(=O)c1sc(N/N=C/c2ccc(C(C)C)cc2)nc1C`: the inhibition was 19.8%.
For `CC(C)c1ccc2c(c1)c(SC(C)(C)C)c(CC(C)(C)C(=O)O)n2Cc1ccc(Cl)cc1` the value was 51.4% (active); for `Cc1sc2nc(-c3ccccc3F)oc(=O)c2c1C`, 6.55%.
For `O=S(=O)(c1ccc(F)cc1)n1ccc(-c2cnc(-c3ccccc3)s2)n1`, the inhibition was 14.5%.
For `CC(=O)c1ccc(S(=O)(=O)N2CCN(c3nc4c(C)c(C)ccc4cc3C#N)CC2)cc1`, the inhibition was 32.8%.
